Laboratory results as given in PubChem BioAssay (Tox21).
Records with an inconclusive call do not appear. Where a call stands in place of a potency, no number is given. Values without a mark were called inactive. Active and inactive are the calls of the source. Calls come from the whole dose curve; as a rule, active = well fitted cell-killing curve with a large enough effect in the repeat runs; inconclusive = weak or mixed curves, or effect the other way; inactive = no such curve, though single readings can be large or run the other way.

Experiment: Caspase-3/7 induction in CHO-K1 cells by small molecules, qHTS cell viability counter screen (AID 1346979); note: nearly all actives have a fitted effect of over 35% in size
Conditions: CellTiter-Fluor fluorescence, 17 h; series mostly up to 92.4 µM
Text: National Center for Advancing Translational Sciences [NCATS]
NIH Chemical Genomics Center [NCGC]
U.S. Environmental Protection Agency [EPA]
National Institutes of Environmental Health Sciences [NIEHS]
National Toxicology Program [NTP]
U.S. Food and Drug Administration [FDA]
Apoptosis is a process of programmed cell death and plays a central role in the development of multicellular organisms. It is a highly regulated process and induces cell death by activating caspases, which are the members of cysteine aspartic acid-specific protease (caspase) family. Caspases involved in apoptosis are classified by their mechanism of action as initiator caspases (caspase-2, -8, -9 and -10) and executioner caspases (caspase-3, -6, and -7). Inhibition of apoptosis results in number of cancers, autoimmune diseases, inflammatory diseases and viral infection. To identify small molecule compounds that induce apoptosis, a homogeneous, luminescent Caspase-Glo 3/7 assay was used. Wild type CHO-K1 cells were used to screen Tox21 libraries for identifying caspase-3/7 activity inducers. Also cytotoxicity of the compounds was tested in parallel by measuring the cell viability using CellTiter-Fluor assay system in the same wells.
Tox21 Assay Protocol Summary:
CHO-K1 cells were dispensed at 1,500 per well in 5uL of culture medium into white solid bottom 1536-well plates (Corning Life Sciences, Corning, NY) using a Multidrop Combi (Thermo Scientific, Waltham, MA) dispenser. The assay plates were incubated at 37 C and 5% CO2 for 5hr, and then 23nL of compounds dissolved in DMSO and positive control were transferred using a Pintool station (Wako, San Diego, CA). The assay plates were incubated at 37C and 5% CO2 for 17hr. For cytotoxicity read, after 16hr incubation at 37C, 1uL CellTiter-Fluor reagent (Promega Corporation, Madison, WI) was added to each well of the assay plates using Flying Reagent Dispenser (FRD, Aurora Discovery, San Diego, CA). After 1hr incubation at 37C and 5% CO2, the fluorescence signal was quantified using a ViewLux plate reader (PerkinElmer, Shelton, CT).
Potency is the fitted concentration of half-maximal effect.

SMILES | Potency | activity change, negative = cytotoxicity
FC(F)(F)C(Cl)(Cl)Cl | inactive | 
CC(C)S | inactive | 
Cc1ccc(C(C)C)cc1O | inactive | 
CC(C)O | inactive | 
Cc1cc(NS(=O)(=O)c2ccc(N)cc2)nc(C)n1 | inactive | 
CC1(C)C(=O)N(Cl)C(=O)N1Br | inactive | 
OCCN1CCN(CCO)CC1 | inactive | 
C[C@@H]1CN(c2c(F)c(F)c3c(=O)c(C(=O)O)cn(C4CC4)c3c2F)C[C@H](C)N1 |  | 0.544% [at 19 µM]
CCN(CC)CCOc1ccc(Cc2ccccc2)cc1 | inactive | 
OCc1ccccc1O | inactive | 
C=CC(C)(O)CC/C=C(\C)CCC=C(C)C (stereo not given) | inactive | 
Nc1cccc(S(=O)(=O)O)c1 | inactive | 
CN1CCN(N)CC1 | inactive | 
CCCCC(CC)COC(=O)COc1cc(Cl)c(Cl)cc1Cl (stereo not given) | inactive | 
Cc1ccc(C)c(N)c1 | inactive | 
NS(=O)(=O)c1cc(-c2nn[nH]n2)c(NCc2cccs2)cc1Cl | inactive | 
CC(C)(C)c1cccc(O)c1 | inactive | 
COc1ccc(Nc2ccc(OC)cc2)cc1 | inactive | 
Cc1onc(-c2ccccc2)c1C(=O)Cl | inactive | 
CN1CCC[C@@H]1Cc1c[nH]c2ccc(CCS(=O)(=O)c3ccccc3)cc12 | inactive | 

SMILES | Potency | activity change, negative = cytotoxicity
Clc1cccc(-c2cc(Cl)cc(Cl)c2)c1 | inactive | 
CO[C@@]1(NC(=O)CSCC#N)C(=O)N2C(C(=O)O)=C(CSc3nnnn3C)CS[C@@H]21 | inactive | 
Cc1cc2nc(N)sc2cc1C | inactive | 
C/C(=N\O)[C@@H](C)NCC(C)(C)CN[C@H](C)/C(C)=N/O | inactive | 
CC(C)NC[C@@H](O)COc1cccc2ccccc12 | inactive | 
CO[Si](C)(C)OC | inactive | 
CCN(CC)CC1CCCCN1CC(=O)N1c2ccccc2C(=O)Nc2cccnc21 (stereo not given) | inactive | 
CN(CC1(C)CCCO1)S(=O)(=O)c1ccc(Cl)c(S(N)(=O)=O)c1 (stereo not given) | inactive | 
CCOc1ccc2nc(N)sc2c1 | inactive | 
N#CSCC(=O)O | inactive | 
CC(C)NCC(O)COc1ccc(CCOCC2CC2)cc1 (stereo not given) | inactive | 
CS(=O)(=O)c1ccc([C@@H](O)[C@@H](CF)NC(=O)C(Cl)Cl)cc1 | inactive | 
CC[C@H]1CC[C@H](NCc2cc3c(cc2OC)[C@H]2C[C@H]2C(=O)N3C)[C@H](c2ccccc2)N1 | 24.3 µM (active) | 
Oc1ccccc1C=NCc1ccccc1 | inactive | 
O=c1[nH]c(=O)n([C@H]2C[C@H](O)[C@@H](CO)O2)cc1C(F)(F)F | inactive | 
CC(Oc1c(Cl)cccc1Cl)C1=NCCN1 (stereo not given) | inactive | 
CC(C)(CO)[C@@H](O)C(=O)NCCC(=O)O | inactive | 
CCNCCO | inactive | 
COc1cc(C)ccc1C(C)C | inactive | 
Nc1ccc2ccccc2c1S(=O)(=O)O | inactive | 
